Data reported in PubChem BioAssay AID2316 (Broad Institute, 2010).
The campaign covered roughly 29,000 compounds. Fewer than 10 were called active. How the calls were made is not given here. These entries were drawn from the full list.

Test: reversal of PD-1 mediated T-cell inhibition, primary screen, luminescence, primary human CD4 T cells, PD-L1 beads (AID 2316);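 further: 0% = median vehicle wells and 100% = positive control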
Conditions: CellTiter-Glo 96 h, hits give high values
With `C[C@@H]1CCCCO[C@@H](CN(C)C(=O)CCCN(C)C)[C@@H](C)CN([C@H](C)CO)C(=O)c2cc(NC(=O)Nc3ccc(F)cc3)ccc2O1` the activation was 0.492% (inactive).
For `C[C@@H]1CCCCO[C@@H](CN(C)S(=O)(=O)c2cccs2)[C@@H](C)CN([C@H](C)CO)C(=O)c2cc(NC(=O)Nc3ccc4c(c3)OCO4)ccc2O1`, the activation was -0.659% (inactive).
With `C[C@H](CO)N1C[C@H](C)[C@@H](CN(C)Cc2ccccc2)Oc2c(NC(=O)C3CCOCC3)cccc2C1=O` the activation was -1.74% (inactive).
With `COC(=O)c1scc(S(=O)(=O)C(C)(C)C)c1-n1cccc1` the activation was -0.136% (inactive).
With `COc1cc(/C=C/C(=O)O[C@@H]2O[C@H](CO[C@@H]3O[C@H](CO)[C@@H](O)[C@H](O)[C@H]3O)[C@@H](O)[C@H](O)[C@H]2OC(=O)/C=C/c2cc(OC)c(O)c(OC)c2)cc(OC)c1O` the activation was -0.424% (inactive).
In the case of `O=C(CCCN1C(=O)c2ccccc2C1=O)Nc1cccc2c1CCCC2`, the activation is reported as 1.14% (inactive).
For `CCC1(C)C(=O)C=C2C(=COC(C)=C2C)C1O` (centres undefined), the activation was 0.686% (inactive).
In the case of `CCCOc1ccc(C(=O)C2C(=O)C(=O)N(c3nc(C)c(C(=O)OC)s3)C2c2ccco2)cc1` (centres undefined), the activation is reported as 1.4% (inactive).
In the case of `Cc1ccc(S(=O)(=O)Nc2cccc3c2O[C@@H](CN(C)CC2CCCCC2)[C@H](C)CN([C@@H](C)CO)C3=O)cc1`, the activation is reported as 3.09% (inactive).
In the case of `C[C@H]1CN([C@@H](C)CO)C(=O)Cc2cc(NC(=O)Nc3ccc(F)cc3)ccc2O[C@@H]1CN(C)C(=O)NC1CCCCC1`, the activation is reported as 0.349% (inactive).
For `COc1ccc(S(=O)(=O)NCc2ccccn2)cc1I`, the activation was 1.57% (inactive).
For `C[C@H](CO)N1C[C@H](C)[C@@H](CN(C)Cc2ccccc2)Oc2ccc(NC(=O)CCCN(C)C)cc2C1=O`, the activation was 1.04% (inactive).
For `Cc1noc(C)c1NC(=O)Nc1ccc2c(c1)C(=O)N([C@H](C)CO)C[C@H](C)[C@@H](CN(C)C(=O)Nc1ccccc1)O2`, the activation was 1.04% (inactive).
With `C[C@H](CO)N1C[C@H](C)[C@H](CN(C)Cc2ccc3c(c2)OCO3)Oc2c(cccc2N(C)C)C1=O` the activation was 0.478% (inactive).
In the case of `C[C@H]1CN([C@@H](C)CO)C(=O)c2cccc(NC(=O)CCCCCC(=O)Nc3ccccc3N)c2O[C@@H]1CN(C)CC1CCCCC1`, the activation is reported as 0.769% (inactive).
For `CS(=O)(=O)N(CC(=O)NC1CC1)c1ccc(Cl)c(C(F)(F)F)c1`, the activation was -0.255% (inactive).
For `CCOC(=O)c1cnn2c(C(F)(F)F)cc(C)nc12`, the activation was 0.193% (inactive).
In the case of `COC(=O)c1ccccc1NC(=O)C(C)Oc1ccccc1F` (centres undefined), the activation is reported as 2.99% (inactive).
With `COc1ccc(N2C(=O)CC(SCC(=O)Nc3ccccc3F)C2=O)cc1` (centres undefined) the activation was 1.75% (inactive).
In the case of `COc1ccc(C)cc1S(=O)(=O)N(C)CC(=O)Nc1ccc(Br)cc1F`, the activation is reported as 1.42% (inactive).
With `Cc1ccc(S(=O)(=O)Nc2ccc3c(c2)C(=O)N([C@H](C)CO)C[C@H](C)[C@@H](CN(C)C(=O)Nc2ccc4c(c2)OCO4)OCCCC[C@@H](C)O3)cc1` the activation was 0.503% (inactive).
In the case of `CCCCn1c(O)c(C#N)c(C)cc1=O`, the activation is reported as 1.29% (inactive).
With `Cc1ccc(-c2csc3ncn(CC(=O)Nc4ccc(F)c(Cl)c4)c(=O)c23)cc1C` the activation was -0.0295% (inactive).
With `COc1ccc(NC(=O)N(C)C[C@@H]2OCCCC[C@@H](C)Oc3ccc(N(C)C)cc3C(=O)N([C@H](C)CO)C[C@@H]2C)cc1` the activation was 0.076% (inactive).
With `O=S(=O)(c1ccc(Cl)cc1)c1nc(-c2ccccc2F)oc1NCCN1CCOCC1` the activation was -0.673% (inactive).
For `NC(=O)c1c(NC(=O)c2cnn3c(C(F)F)cc(-c4ccccc4)nc23)sc2c1CCCC2`, the activation was -5.98% (inactive).
For `C[C@@H]1CN([C@H](C)CO)C(=O)c2cc(NC(=O)Cc3cn(C)c4ccccc34)ccc2O[C@H]1CN(C)S(C)(=O)=O`, the activation was -1.87% (inactive).
In the case of `Cc1ccc(S(=O)(=O)Nc2cccc3c2O[C@@H](CN(C)C(=O)Nc2ccccc2)[C@H](C)CN([C@@H](C)CO)C3=O)cc1`, the activation is reported as 2.15% (inactive).
In the case of `COc1ccc(S(=O)(=O)N(C)C[C@H]2Oc3ccc(NS(=O)(=O)c4c(C)noc4C)cc3CC(=O)N([C@@H](C)CO)C[C@H]2C)cc1`, the activation is reported as -0.136% (inactive).
For `COc1ccc(NC(=O)CSc2nc(-c3cccs3)cc(-c3ccsc3)c2C#N)cc1OC`, the activation was -6.31% (inactive).
With `O=C(CCc1nc(-c2ccccc2Cl)no1)Nc1ccc(Cl)c(Cl)c1` the activation was 1.17% (inactive).
For `C=CCSc1nc(N)cc(=O)[nH]1`, the activation was 0.998% (inactive).
In the case of `C[C@@H]1CN([C@H](C)CO)C(=O)Cc2cc(NS(=O)(=O)c3ccc(Cl)cc3)ccc2O[C@H]1CN(C)S(=O)(=O)c1cccs1`, the activation is reported as -2.73% (inactive).
In the case of `O=C(c1ccc(Cl)cc1)n1c(=O)oc2cc(Cl)ccc21`, the activation is reported as -0.599% (inactive).
With `Cc1ccccc1NC(=O)CSc1nnc(-c2ccc([N+](=O)[O-])cc2)n1C` the activation was 0.454% (inactive).
For `C[C@H]1CN([C@@H](C)CO)C(=O)c2cc(NS(=O)(=O)c3ccc(Cl)cc3)ccc2O[C@H]1CN(C)Cc1ccc(Oc2ccccc2)cc1`, the activation was 0.482% (inactive).
For `O=C1Cc2ccc(F)cc2CC1C1=Cc2ccc(F)cc2CC1` (centres undefined), the activation was -8.11% (inactive).
With `Cc1ccc([N+](=O)[O-])cc1N(CC(=O)Nc1ccc(Cl)c(C(F)(F)F)c1)S(C)(=O)=O` the activation was 3.56% (inactive).
For `N/C(CSc1nc2ccccc2s1)=N\O`, the activation was -0.165% (inactive).
For `C[C@@H]1CN([C@H](C)CO)C(=O)Cc2cc(NC(=O)NC3CCCCC3)ccc2O[C@H]1CN(C)S(C)(=O)=O`, the activation was 2.26% (inactive).
With `CC(C)(C)c1cn2c3ccccc3nc2n1CCN1CCOCC1` the activation was -2.35% (inactive).
In the case of `O=C(c1ccco1)N1CCN(CCOc2ccccc2)CC1`, the activation is reported as 4.48% (inactive).
For `COc1ccc(S(=O)(=O)Nc2ccc3c(c2)CC(=O)N([C@H](C)CO)C[C@@H](C)[C@@H](CN(C)C(=O)Nc2cccc4ccccc24)O3)cc1`, the activation was 0.476% (inactive).
With `C[C@@H]1CCCCO[C@@H](CN(C)S(=O)(=O)c2cn(C)cn2)[C@@H](C)CN([C@H](C)CO)C(=O)c2cc(NC(=O)c3ccncc3)ccc2O1` the activation was 3.7% (inactive).
In the case of `C[C@@H]1CCCCO[C@H](CN(C)S(=O)(=O)c2cccs2)[C@@H](C)CN([C@H](C)CO)C(=O)c2cc(NC(=O)Nc3ccccc3)ccc2O1`, the activation is reported as -1.94% (inactive).
In the case of `COc1ccc(NC(=O)Nc2ccc3c(c2)CC(=O)N([C@@H](C)CO)C[C@H](C)[C@@H](CN(C)Cc2ccc4c(c2)OCO4)O3)cc1`, the activation is reported as 0.816% (inactive).
For `COc1ccc(S(=O)(=O)Nc2ccc3c(c2)C(=O)N([C@H](C)CO)C[C@H](C)[C@@H](CN(C)S(C)(=O)=O)OCCCC[C@@H](C)O3)cc1`, the activation was 0.638% (inactive).
With `C[C@@H]1CN([C@@H](C)CO)C(=O)c2cc(NC(=O)Nc3ccccc3)ccc2O[C@@H]1CN(C)Cc1ccccc1` the activation was 1.95% (inactive).
For `C[C@@H]1CN([C@H](C)CO)C(=O)c2cc(NS(=O)(=O)c3ccccc3)ccc2O[C@H]1CN(C)C(=O)Nc1ccc2c(c1)OCO2`, the activation was 1.11% (inactive).
In the case of `COc1ccc(N(Cc2cc3ccccc3[nH]c2=O)C(=O)c2cccc(OC)c2)cc1`, the activation is reported as 1.92% (inactive).
With `C[C@H]1CN([C@@H](C)CO)C(=O)c2cccc(NC(=O)c3cnccn3)c2O[C@@H]1CN(C)Cc1ccc(Oc2ccccc2)cc1` the activation was -2.26% (inactive).
For `Cc1ccc(C23CC4CC(CC(CN)(C4)C2)C3)cc1C`, the activation was -7.62% (inactive).
In the case of `O=C(Nc1ccccc1)C(=S)Nc1ccccc1`, the activation is reported as -0.0947% (inactive).
For `Cc1noc(C)c1NC(=O)N(C)C[C@@H]1Oc2ccc(NC(=O)Nc3ccc(F)cc3)cc2C(=O)N([C@H](C)CO)C[C@@H]1C`, the activation was -0.0779% (inactive).
With `CN1CCN(S(=O)(=O)c2ccc(NC(=O)C3CC=CCC3C(=O)O)cc2)CC1` (centres undefined) the activation was 1.99% (inactive).
With `Cc1cc(C)c(NC(=O)CSc2nnc(-c3ccccc3)n2-c2ccc(F)cc2)c(C)c1` the activation was 1.56% (inactive).
In the case of `COc1ccc(NC(=O)c2ccc(OCC(=O)Nc3ccccc3F)cc2)cc1Cl`, the activation is reported as 0.553% (inactive).
In the case of `COc1ccc(NC(=O)N(C)C[C@@H]2Oc3ccc(NC(=O)Nc4ccccc4)cc3CC(=O)N([C@H](C)CO)C[C@@H]2C)cc1`, the activation is reported as -0.196% (inactive).
With `CCOC(=O)CCSc1nnc2c3ccccc3n(C)c2n1` the activation was -0.845% (inactive).
For `Cc1noc(C)c1NC(=O)Nc1ccc2c(c1)C(=O)N([C@H](C)CO)C[C@@H](C)[C@@H](CN(C)C(=O)NC(C)C)O2`, the activation was 0.338% (inactive).
For `O=C(CSc1nnc(-c2ccccc2)n1-c1ccc(Cl)cc1)Nc1ccc(Cl)cc1`, the activation was -11.8% (inactive).
In the case of `CCc1cc(C)cc(OCC(O)Cn2cnc3ccccc32)c1` (centres undefined), the activation is reported as -5.01% (inactive).
With `CN1CCN(C(=O)CCc2nc(-c3ccc(Cl)cc3)no2)CC1` the activation was -0.127% (inactive).
With `O=C(CSc1nnc2ccc3ccccc3n12)Nc1ccc2c(c1)OCCO2` the activation was 0.368% (inactive).
With `c1ccc(Nc2ncnc3sc(-c4ccccc4)cc23)cc1` the activation was -0.968% (inactive).
In the case of `CCCC(=O)Nc1ncnc2c1ncn2[C@@H]1O[C@@H]2OP(=O)(O)OC[C@H]2[C@H]1OC(=O)CCC`, the activation is reported as 4.46% (inactive).
With `CCOc1ccc2nc(Nc3nc(C)c(Cc4ccc(C)cc4)c(=O)[nH]3)nc(C)c2c1` the activation was -0.875% (inactive).
For `COc1ccc(C(=O)CSc2nnc(-c3cccc(C)c3)n2-c2ccccc2)cc1`, the activation was 1.1% (inactive).
In the case of `Cc1ccc(S(=O)(=O)N(C)C[C@@H]2Oc3c(NC(=O)C4CC4)cccc3C(=O)N([C@H](C)CO)C[C@H]2C)cc1`, the activation is reported as 1.35% (inactive).
